Laboratory results reported in PubChem BioAssay AID488859 (Sanford-Burnham Center for Chemical Genomics, 2010).
Screen size: about 1,400 compounds; about 970 (69%) were called active. Roughly 5% stayed inconclusive and do not appear here. Cut-off read from the data, not from the text of the source: active = inhibition above about 45%; inconclusive = no clear call, values can overlap the other calls; inactive = below that. So high a share suggests a set chosen from earlier hits. Only a sample is shown.

Biological target: Ubiquitin-conjugating enzyme E2 N (Homo sapiens) (UniProt P61088)
Sequence (P61088 whole entry, looked up): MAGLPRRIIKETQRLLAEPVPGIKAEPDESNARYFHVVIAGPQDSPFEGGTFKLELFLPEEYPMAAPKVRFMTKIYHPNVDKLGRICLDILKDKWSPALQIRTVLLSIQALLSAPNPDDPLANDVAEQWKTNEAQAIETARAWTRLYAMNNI
Test: retested blockers of UBC13 chain formation – biochemical, TR-FRET, single concentration, confirmation (AID 488859)
Settings: UBC13 polyubiquitination, at 10 µM, stronger effect = higher value

inhibition, inactive:
CCN(CC)CCC(c1cc(OC)c(OC)c(OC)c1)c1c(OC)cc(OC)c2c(-c3ccccc3)cc(=O)oc12 (stereo not drawn) 35.1%
COc1ccc2sc(-c3ccc(S(C)(=O)=O)cc3)c(C#Cc3cncn3C)c2c1 29.5%
O=c1cc(CO)oc(C(Nc2cccc([N+](=O)[O-])c2)c2ccccn2)c1O (stereo not drawn) 39.1%
CCOC(=O)C1=C(c2ccccc2)O/C(=C(/C(=O)OC)C(F)(F)F)S1 42.4%
CCOC(=O)[C@@H]1[C@H]2COc3cc(OC)ccc3[C@H]2N2C(=O)N(c3ccc(F)cc3)C(=O)[C@]12C 1.2%
COC(=O)c1cc(-c2cccs2)nc2ccccc12 18.1%
Cc1ncc(CO)c(/C=N/NC(=O)c2cccc(S(=O)(=O)N3CCCC3)c2)c1O 32.9%
Cn1c(C(=O)NCCCN2CCN(c3cccc(Cl)c3)CC2)cc2c(=O)n(C)c3ccccc3c21 38.7%
CCOC(=O)c1cccc(NS(=O)(=O)c2c(C(=O)N3CCCCCC3)c(C)n(C)c2C)c1 43.9%
CCOC(=O)N1CCN(C(=O)Cc2ccc(-n3c(=S)[nH]c4ccccc4c3=O)cc2)CC1 37.3%
CCCOc1ccc(Cl)cc1Nc1nc(NCCO)nc(N2CCCC2)n1 16.5%
CC1(C)Cc2ccccc2-c2[nH]c(=S)[nH]c(=O)c21 26.2%
CCOC(=O)c1ccc(NC(=O)c2nc[nH]c2C(=O)NCc2ccccc2)cc1 25.1%
CCOCCCNC(=O)c1cn(CC(C)C)c(=O)c2c1c1ccccc1n2C 37.9%
C#CCOCCOCCOCCNc1nc(N2CCN(C(=O)C(Cc3ccc(O)cc3)n3cc(C(N)CC(C)C)nn3)CC2)nc(N2CCN(C(=O)C(Cc3ccc(O)cc3)n3cc(C(N)C(C)CC)nn3)CC2)n1 (stereo not drawn) 23.8%
c1ccc(C[C@H]2CNCCN2CCC23CC4CC(CC(C4)C2)C3)cc1 42.5%
CC(C)n1cnc2c(Nc3cccc(Cl)c3)nc(N(CCO)CCCO)nc21 30.6%
NC[C@H](Cc1ccccc1)NCCc1cc(C(F)(F)F)cc(C(F)(F)F)c1 40.1%
CC[C@@H](C)[C@@H]1CN([C@@H](C)CN2CCC[C@H]2CN2C(N)=NC[C@H]2C(C)C)C(=N)N1CCc1ccc(Cl)c(Cl)c1 38.2%
c1ccc2c(CCN3CCNC[C@H]3Cc3cccc4ccccc34)cccc2c1 44.3%
COc1cccc2sc3cc(NCC[C@@H]4CCCN4C)ccc3c(=O)c12 41.3%
Cc1ccc(C(C(=O)NCC2CCCO2)N(C(=O)c2snc(C(N)=O)c2N)c2ccc(C(C)C)cc2)o1 (stereo not drawn) 30.4%
CN(C(=O)CN(CCO)CC(=O)N(C)C(C)(C)Cc1ccccc1)C(C)(C)Cc1ccccc1 44.3%
CCN1C(=NCc2ccc(OC)cc2)N[C@@H](CCc2ccccc2)[C@H](C(=O)NCc2ccc(OC)cc2)[C@H]1C 34.8%

inhibition, active:
NC(N)=Nc1nc(-c2ccccc2)c2cc(Cl)ccc2n1 79.9%
CCOc1ccc2nc(N(CCCN(C)C)C(=O)c3ccc(C(=O)c4ccccc4)cc3)sc2c1 111%
C#CCOCCOCCOCCNc1nc(N2CCN(C(=O)[C@H](CCCCN)n3cc([C@@H](N)C(C)CC)nn3)CC2)nc(N2CCN(C(=O)[C@H](Cc3ccc(O)cc3)n3cc([C@@H](N)C(C)CC)nn3)CC2)n1 (stereo partly drawn) 105%
COc1ccccc1NC(=O)CSc1nnc(-c2ccoc2C)n1CCc1ccccc1 94.4%
C#CCOCCOCCOCCNc1nc(N2CCN(C(=O)CCCCCCCCCCNC(=O)Cn3cc(CCCCCN)nn3)CC2)nc(N2CCN(C(=O)CCCCCCCCCCNC(=O)[C@H](CO)n3cc(CCCSC)nn3)CC2)n1 129%
CC(=O)NC(=S)NNC(=O)c1ccc(Br)cc1 89.8%
CCC(C(=O)NC1CCCC1)N(C(=O)c1snc(C(N)=O)c1N)c1ccc2c(c1)OCCO2 (stereo not drawn) 95%
Cc1ccccc1C(=O)OC1OC(=O)C(Cl)=C1Nc1ccccc1 (stereo not drawn) 88.9%
Cc1cccc(OCC(O)CN2CCN(CCN3C(=O)c4cccc5cccc(c45)C3=O)CC2)c1C (stereo not drawn) 101%
CCCCCCCCCCOC(=O)Cn1c(COc2cccc(OC)c2)[n+](C)c2ccccc21 63.8%
CN(C)CCCN(C(=O)c1ccc(S(=O)(=O)N2CCCCCC2)cc1)c1nc2ccc(Br)cc2s1 107%
CN(C)CC(O)COc1ccc(C(C)(C)c2ccc(OCC(O)CN(C)C)cc2)cc1 (stereo not drawn) 60.5%
Cc1ccc(-c2noc(CCC(=O)Nc3ccccc3N3CCN(C)CC3)n2)cc1 92.8%
Cc1ccc(NC2=C(Cl)C(=O)OC2OC(=O)c2ccccc2C)cc1 (stereo not drawn) 62%
COc1cccc(N(C(=O)c2snc(C(N)=O)c2N)C(C(=O)NCC2CCCO2)c2c[nH]c3ccccc23)c1 (stereo not drawn) 57.9%
C#CCOCCOCCOCCNc1nc(N2CCN(C(=O)C([C@@H](C)O)n3cc([C@@H](N)CCCCN)nn3)CC2)nc(N2CCN(C(=O)[C@H](CCCCN)n3cc(CN)nn3)CC2)n1 (stereo partly drawn) 113%
CSCCC(NC(=O)c1ccc(Cl)cc1Cl)C(=O)NNC(=O)c1csc(N2CCOCC2)n1 (stereo not drawn) 55.6%
CCN(CC)CCNC(=O)c1ccc(NC(=O)c2cc(-c3ccncc3)nc3ccccc23)cc1 91.5%
O=C(COC(=O)Cn1cnc2ccccc2c1=O)NCc1ccccc1Cl 57.6%
NC(N)=N/N=C/c1ccc(OCc2ccc(Cl)cc2Cl)cc1 121%
Cc1cccc(-c2nc3ccc(C(=O)NCCN4CCN(C)CC4)cc3nc2-c2cccc(C)c2)c1 72.8%
CCN(CC(=O)NCc1cccs1)C(=O)c1cccc(S(=O)(=O)Nc2ccccc2OC)c1 106%
Cc1c(CN2CCC(CO)(CCOc3ccccc3)CC2)[nH]c2ccc(Cl)cc12 74%
Cc1cc(C)c(NC(=O)C[N+](C)(C)CC(O)COc2cccc3ccccc23)c(C)c1 (stereo not drawn) 60.3%
Cc1cccc(-n2cnc(C(=O)NNC(=S)Nc3ccccc3)c2)n1 107%
O=S(=O)(c1ccc(NC(=S)NN=C(C2CC2)C2CC2)cc1)N1CCOCC1 60.4%
O=c1cc(CO)oc(C(Nc2cccc(C(F)(F)F)c2)c2ccccn2)c1O (stereo not drawn) 88.9%
C#CCOCCOCCOCCNc1nc(N2CCN(C(=O)CCCCCCCCCCNC(=O)[C@H]([C@@H](C)CC)n3cc(CCCCN=C(N)N)nn3)CC2)nc(N2CCN(C(=O)CCCCCCCCCCNC(=O)[C@H](CO)n3cc(CCCSC)nn3)CC2)n1 121%
COc1ccc(C(CNC(=O)c2ccc(S(=O)(=O)Nc3ccccc3F)cc2)N(C)C)cc1 (stereo not drawn) 114%
Cc1ccc(N(C(=O)c2snc(C(N)=O)c2N)C(C(=O)NCC2CCCO2)c2c[nH]c3ccccc23)cc1 (stereo not drawn) 70.6%
O=C(CCCCCn1c(=O)[nH]c2ccccc2c1=O)NCCc1c[nH]c2ccccc12 67.3%
C#CCOCCOCCOCCNc1nc(N2CCN(C(=O)CCCCCCCCCCNC(=O)[C@H](CCCCN)n3cc(C)nn3)CC2)nc(N2CCN(C(=O)CCCCCCCCCCNC(=O)[C@H](CO)n3cc(CCCSC)nn3)CC2)n1 121%
C#CCOCCOCCOCCNc1nc(N2CCN(C(=O)C([C@@H](C)CC)n3cc(C(N)COC(=O)C(F)(F)F)nn3)CC2)nc(N2CCN(C(=O)[C@H](CCCCN)n3cc(C(N)CC(C)C)nn3)CC2)n1 (stereo partly drawn) 103%
Cc1ccc(C(=O)N/C(=C/c2ccc(-c3cccc([N+](=O)[O-])c3)o2)C(=O)NCCCN(C)C)cc1 78%
Cc1ccc(NC(=O)c2cnc(SCC(=O)NCC3CCCO3)n(C)c2=O)cc1 (stereo not drawn) 95.9%
COc1ccc2sc(-c3ccccc3OC)c(-c3ccc(OCCN4CCCC4)cc3)c2c1 54.8%
NC(=O)NC(CC(=O)NNC(=O)c1ccccn1)c1ccc(Cl)cc1 (stereo not drawn) 95.3%
CC1CC(C)(C)n2c(O)c(N=NC(N)=S)c3cccc1c32 (stereo not drawn) 107%
COc1ccc(/C=N\NC(=O)c2sc(N)nc2C)cc1OC 110%
CN1CCC(CN)(N2CCN(c3ccccc3)CC2)CC1 48.6%
CC1CN(C(=O)CCC(=O)NCCCN2CCC(Cc3ccccc3)CC2)c2cc(Cl)ccc2O1 (stereo not drawn) 87.8%
COc1ccnc2c1c(=O)n(Cc1cccc(F)c1)c(=O)n2C 52.3%
COc1cccc(Cn2cnc3c([N+](=O)[O-])c(C)c(C)cc32)c1 63.7%
O=C(CCCCCN1C(=O)c2cccc3cccc(c23)C1=O)NCc1ccco1 50.7%
CCCCN(C)CCCNC(=O)c1cc(-c2cccs2)nc2ccccc12 45.7%
OCCNc1nc(Nc2ccc(Cl)c(Cl)c2)nc2ccccc12 92%
CCCC[C@@H]1CN=C(N)N1CCc1cc(C(F)(F)F)cc(C(F)(F)F)c1 55.4%
COc1ccc(C(CNC(=O)c2cccc(NS(=O)(=O)c3ccc(C)c(F)c3)c2)N2CCCC2)cc1 (stereo not drawn) 94.5%
CN1CCN(CCCNC(=O)c2ccc(/C=C3\Oc4ccccc4N(Cc4ccc(Cl)cc4)C3=O)cc2)CC1 111%
CN(C)CCCN(C(=O)c1ccc(S(=O)(=O)N2CCCCCC2)cc1)c1nc2cc3c(cc2s1)OCCO3 110%
C=C1c2c(Cl)ccc(O)c2C(O)=C2C(=O)[C@]3(O)C(O)=C(C(N)=O)C(=O)[C@@H](N(C)C)[C@@H]3[C@@H](O)C12 (stereo partly drawn) 50.8%
COc1ccc(-n2nnnc2-c2nc3ccccc3s2)cc1 51.1%
O=c1c2c(nc3n1CCCCC3)sc1c(O)cccc12 104%
COc1ccc(N(C(=O)c2snc(C(N)=O)c2N)C(C(=O)NC2CCCC2)c2ccco2)cc1OC (stereo not drawn) 96.8%
CN(C)c1ccnc2sc3c(=O)n(Cc4ccccc4)cnc3c12 57.1%
CCN1CCN(CCNC(=O)c2ccc(/C=C3/Sc4ccccc4N(Cc4cccc(C)c4)C3=O)cc2)CC1 85.6%
CCOc1ccc(N(C(=O)c2snc(C(N)=O)c2N)C(C(=O)NCC2CCCO2)c2c[nH]c3ccccc23)cc1 (stereo not drawn) 100%
C[C@@H](CN1CCC[C@H]1CN1C(N)=NC[C@@H]1Cc1ccccc1)N1C[C@@H](Cc2ccccc2)N(CCCC2CCCC2)C1=N 58.5%
CCCCN(CCCC)CCC(O)c1cc2c(Cl)cc(Cl)cc2c2cc(C(F)(F)F)ccc12 (stereo not drawn) 56.5%
